Targets with a hit are over-represented here; the source holds about 8,800 in all. About 0.5% of all pairs of compound and target were hits.
Key:
Assay in all cases: log2 fold change, soluble protein after heating vs DMSO (PISA); higher = thermal stabilisation; K562 lysate, 10 uM; active = over 0.2 and 3.5 SD of the protein, either way, in both replicates (recomputed)
ibrutinib = compound: C=CC(=O)N1CCC[C@@H](n2nc(-c3ccc(Oc4ccccc4)cc3)c3c(N)ncnc32)C1 [ibrutinib]
Outline: (§1)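 Pellets of K562 cells were dounce-homogenised in PBS pH 7.4 with 1 mM MgCl2, and the crude extract was held at 1 mg/mL protein for a 30 min treatment with 10 μM compound. Aliquots were heated for 3 min over 48°C-58°C and pooled before NP-40 was added to 0.5% at 4°C. The supernatant from 21,000xg for 90 min was quantified by TMTpro 16plex LC-MS/MS with channel sums equalised. Values are reported from duplicates as log-two fold change in thermal stability relative to solvent controls.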

ralimetinib = compound: CC(C)(C)Cn1c(N)nc2ccc(-c3[nH]c(C(C)(C)C)nc3-c3ccc(F)cc3)nc21 [ralimetinib]
Outline: as §1

[1] = compound: CC(C)(O)CC(=O)NCCn1ccc2ncnc(Nc3ccc(Oc4cccc(C(F)(F)F)c4)c(Cl)c3)c21
Outline: as §1

[2] = compound: CC(C)C1=C2N=C(C=C(N2N=C1)NCC3=CC=CC=C3)NCCCCCCN
Outline: as §1

[3] = compound: CC1=C(C(CC(=O)N1)C2=CC=C(C=C2)C(F)(F)F)C(=O)NC3=C(C=C4C(=C3)C=NN4)F
Outline: as §1

[4] = compound: CC1=C(C2=C(C=C1)C(=O)C3=CC=CC=C3N2CCCN)C
Outline: as §1

[5] = compound: CC1=C(C=C(C=C1)NC(=O)C2=CC(=CC=C2)C(C)(C)C#N)NC3=CC4=C(C=C3)N=CN(C4=O)C
Outline: as §1

[6] = compound: CC1=C(C=C(C=C1)NC(=O)C2=CC(=CC=C2)N(C)C)NC(=O)C3=CC=C(C=C3)O
Outline: as §1

vemurafenib = compound: CCCS(=O)(=O)Nc1ccc(F)c(C(=O)c2c[nH]c3ncc(-c4ccc(Cl)cc4)cc23)c1F [vemurafenib]
Outline: as §1

barasertib = compound: CCN(CCCOc1ccc2c(Nc3cc(CC(=O)Nc4cccc(F)c4)[nH]n3)ncnc2c1)CCOP(=O)(O)O [barasertib]
Outline: as §1

[7] = compound: CC[C@@H]1C(=O)N(C)c2cnc(Nc3ccc(C(=O)NC4CCN(C)CC4)cc3OC)nc2N1C1CCCC1
Outline: as §1

[8] = compound: CCn1c(C(=O)N(C2CC2)C2CC2)cc2c3c(ncn3C)c(Nc3cc(C)n(C)n3)nc21
Outline: as §1

[9] = compound: CCn1cc(-c2ccnc3[nH]c(-c4cccc(CN(C)C)c4)cc23)c(-c2ccc(NC(=O)N(C)C)cc2)n1
Outline: as §1

[10] = compound: CN1CCC(CNc2ccc3ncc(-c4cccc(OC(F)(F)F)c4)n3n2)CC1
Outline: as §1

saracatinib = compound: CN1CCN(CCOc2cc(OC3CCOCC3)c3c(Nc4c(Cl)ccc5c4OCO5)ncnc3c2)CC1 [saracatinib]
Outline: as §1

sotrastaurin = compound: CN1CCN(c2nc(C3=C(c4c[nH]c5ccccc45)C(=O)NC3=O)c3ccccc3n2)CC1 [sotrastaurin]
Outline: as §1

[11] = compound: CC(=O)c1cnc2ccc(-c3cc(Cl)c(O)c(Cl)c3)nc2c1N[C@H]1CC[C@H](CN(C)C)CC1
Outline: as §1

[12] = compound: CC1=CC=C(C=C1)SC2=C3C=C(SC3=CN=C2)C(=O)N
Outline: as §1

[13] = compound: CCCS(=O)(=O)Nc1ccc(F)c(C(=O)c2c[nH]c3ncc(Cl)cc23)c1F
Outline: as §1

volasertib = compound: CC[C@@H]1C(=O)N(C)c2cnc(Nc3ccc(C(=O)N[C@H]4CC[C@H](N5CCN(CC6CC6)CC5)CC4)cc3OC)nc2N1C(C)C [volasertib]
Outline: as §1

Measured: log2 fold change

UBL5 (UniProt Q9BZL1)
inactive: ibrutinib 0.052 | ralimetinib -0.029 | [1] 0.04 | [2] -0.003 | [3] -0.056 | [4] 0.032 | [5] 0.038 | [6] 0.037 | vemurafenib 0.014 | barasertib 0.036 | [7] -0.015 | [8] -0.028 | [9] -0.126 | [10] 0.097 | saracatinib -0.007 | sotrastaurin -0.186

TMOD1 (UniProt P28289)
UniProt P28289, sequence (P28289 whole entry, looked up): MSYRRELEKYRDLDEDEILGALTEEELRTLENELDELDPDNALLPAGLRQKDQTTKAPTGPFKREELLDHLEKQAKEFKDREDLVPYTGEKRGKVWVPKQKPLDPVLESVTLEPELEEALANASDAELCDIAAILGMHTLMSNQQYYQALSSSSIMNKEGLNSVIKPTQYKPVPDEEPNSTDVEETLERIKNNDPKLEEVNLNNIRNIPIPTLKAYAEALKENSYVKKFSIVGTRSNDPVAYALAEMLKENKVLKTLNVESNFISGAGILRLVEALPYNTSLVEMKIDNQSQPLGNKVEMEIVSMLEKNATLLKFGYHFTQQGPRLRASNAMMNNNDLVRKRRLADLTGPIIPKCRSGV
inactive: ibrutinib 0.002 | [11] 0.007 | ralimetinib -0.015 | [1] -0.02 | [2] 0 | [3] -0.004 | [4] 0.006 | [5] 0 | [6] 0.016 | [12] -0.019 | vemurafenib -0.015 | [13] -0.02 | barasertib 0.027 | [7] -0.027 | volasertib -0.031 | [8] -0.024 | [9] 0.041 | [10] -0.031 | saracatinib -0.001 | sotrastaurin -0.017

UBE2H (UniProt P62256)
UniProt P62256, sequence (P62256 whole entry, looked up): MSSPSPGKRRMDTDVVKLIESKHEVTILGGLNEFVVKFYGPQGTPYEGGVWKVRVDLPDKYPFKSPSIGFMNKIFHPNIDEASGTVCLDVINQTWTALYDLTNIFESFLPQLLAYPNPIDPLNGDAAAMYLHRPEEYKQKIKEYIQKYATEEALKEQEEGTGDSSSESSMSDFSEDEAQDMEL
inactive: ibrutinib 0.032 | [11] 0.026 | ralimetinib -0.033 | [1] -0.002 | [2] -0.004 | [3] 0.064 | [4] 0.022 | [5] 0.005 | [6] 0.026 | [12] -0.027 | vemurafenib -0.032 | [13] -0.013 | barasertib -0.006 | [7] 0.011 | volasertib 0.004 | [8] -0.055 | [9] 0.166 | saracatinib -0.056 | sotrastaurin -0.02
active: [10] -0.227

TXNIP (UniProt Q9H3M7)
inactive: ibrutinib -0.009 | ralimetinib 0.007 | [1] -0.02 | [2] -0.053 | [3] 0.011 | [4] -0.036 | [5] 0.037 | [6] 0.016 | vemurafenib 0.008 | barasertib -0.005 | [7] -0.006 | [8] 0.016 | [9] 0.209 | [10] -0.11 | saracatinib -0.07 | sotrastaurin 0.016

TMEM167B (UniProt Q9NRX6)
UniProt Q9NRX6, sequence (Q9NRX6 whole entry, looked up): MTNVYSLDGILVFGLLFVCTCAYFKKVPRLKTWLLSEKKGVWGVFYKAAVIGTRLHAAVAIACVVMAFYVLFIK
active: [9] -0.472
inactive: ibrutinib 0.019 | [11] -0.02 | ralimetinib 0.015 | [1] 0.001 | [2] -0.02 | [3] -0.058 | [5] 0.021 | [6] 0.035 | [12] -0.033 | vemurafenib 0.058 | [13] -0.057 | barasertib -0.009 | [7] 0.053 | volasertib 0.038 | [8] -0.028 | [10] 0.086 | sotrastaurin 0.056

TLE3 isoform 5 (UniProt Q04726)
inactive: ibrutinib 0.045 | [11] -0.022 | ralimetinib -0.027 | [1] -0.077 | [2] -0.061 | [3] 0.138 | [4] -0.053 | [5] 0.093 | [6] 0.018 | [12] -0.035 | [13] 0.037 | barasertib -0.176 | [7] 0.026 | volasertib -0.025 | [8] 0.034 | [9] 0.101 | [10] 0.178 | saracatinib 0.049 | sotrastaurin 0.015

TIMELESS (UniProt Q9UNS1)
UniProt Q9UNS1, sequence (Q9UNS1 whole entry, looked up): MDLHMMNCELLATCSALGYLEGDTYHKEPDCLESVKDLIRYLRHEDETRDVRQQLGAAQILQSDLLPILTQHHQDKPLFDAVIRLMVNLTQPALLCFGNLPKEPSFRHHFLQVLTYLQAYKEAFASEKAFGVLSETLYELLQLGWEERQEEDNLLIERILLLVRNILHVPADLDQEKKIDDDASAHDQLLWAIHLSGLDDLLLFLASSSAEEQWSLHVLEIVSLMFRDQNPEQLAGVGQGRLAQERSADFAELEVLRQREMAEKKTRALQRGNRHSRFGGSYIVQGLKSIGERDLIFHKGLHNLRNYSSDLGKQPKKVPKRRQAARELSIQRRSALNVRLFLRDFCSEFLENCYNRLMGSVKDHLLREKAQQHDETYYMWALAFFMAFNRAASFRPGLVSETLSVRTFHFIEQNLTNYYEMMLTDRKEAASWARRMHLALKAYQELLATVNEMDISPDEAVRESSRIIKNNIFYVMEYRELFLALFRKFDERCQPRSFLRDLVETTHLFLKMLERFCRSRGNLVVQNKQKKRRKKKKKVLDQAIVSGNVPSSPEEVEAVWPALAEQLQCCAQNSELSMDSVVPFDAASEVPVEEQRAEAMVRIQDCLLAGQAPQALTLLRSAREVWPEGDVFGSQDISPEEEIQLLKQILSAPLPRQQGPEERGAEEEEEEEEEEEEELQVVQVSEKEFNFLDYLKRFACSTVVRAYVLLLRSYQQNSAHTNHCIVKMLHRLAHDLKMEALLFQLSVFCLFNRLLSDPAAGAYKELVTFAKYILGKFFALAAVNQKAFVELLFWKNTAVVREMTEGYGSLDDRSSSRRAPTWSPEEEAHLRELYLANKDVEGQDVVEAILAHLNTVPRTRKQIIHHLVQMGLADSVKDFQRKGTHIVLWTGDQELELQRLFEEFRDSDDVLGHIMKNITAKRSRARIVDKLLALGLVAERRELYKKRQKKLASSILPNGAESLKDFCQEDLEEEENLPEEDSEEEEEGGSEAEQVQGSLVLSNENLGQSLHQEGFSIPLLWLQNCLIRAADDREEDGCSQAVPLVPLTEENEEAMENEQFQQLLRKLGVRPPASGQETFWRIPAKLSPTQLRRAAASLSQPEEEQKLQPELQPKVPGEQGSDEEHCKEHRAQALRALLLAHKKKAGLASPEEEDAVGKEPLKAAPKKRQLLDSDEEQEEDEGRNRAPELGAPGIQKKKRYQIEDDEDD
inactive: ibrutinib 0.011 | [11] -0.079 | ralimetinib 0.006 | [1] -0.053 | [2] -0.01 | [3] 0.011 | [4] -0.007 | [5] -0.01 | [6] 0.029 | [12] -0.027 | vemurafenib 0.035 | [13] 0.031 | barasertib 0.039 | [7] -0.058 | volasertib 0.043 | [8] 0.013 | [9] -0.094 | [10] -0.07 | saracatinib 0.035 | sotrastaurin 0

TNIK isoform 5 (UniProt Q9UKE5)
UniProt Q9UKE5, sequence (Q9UKE5 whole entry, looked up): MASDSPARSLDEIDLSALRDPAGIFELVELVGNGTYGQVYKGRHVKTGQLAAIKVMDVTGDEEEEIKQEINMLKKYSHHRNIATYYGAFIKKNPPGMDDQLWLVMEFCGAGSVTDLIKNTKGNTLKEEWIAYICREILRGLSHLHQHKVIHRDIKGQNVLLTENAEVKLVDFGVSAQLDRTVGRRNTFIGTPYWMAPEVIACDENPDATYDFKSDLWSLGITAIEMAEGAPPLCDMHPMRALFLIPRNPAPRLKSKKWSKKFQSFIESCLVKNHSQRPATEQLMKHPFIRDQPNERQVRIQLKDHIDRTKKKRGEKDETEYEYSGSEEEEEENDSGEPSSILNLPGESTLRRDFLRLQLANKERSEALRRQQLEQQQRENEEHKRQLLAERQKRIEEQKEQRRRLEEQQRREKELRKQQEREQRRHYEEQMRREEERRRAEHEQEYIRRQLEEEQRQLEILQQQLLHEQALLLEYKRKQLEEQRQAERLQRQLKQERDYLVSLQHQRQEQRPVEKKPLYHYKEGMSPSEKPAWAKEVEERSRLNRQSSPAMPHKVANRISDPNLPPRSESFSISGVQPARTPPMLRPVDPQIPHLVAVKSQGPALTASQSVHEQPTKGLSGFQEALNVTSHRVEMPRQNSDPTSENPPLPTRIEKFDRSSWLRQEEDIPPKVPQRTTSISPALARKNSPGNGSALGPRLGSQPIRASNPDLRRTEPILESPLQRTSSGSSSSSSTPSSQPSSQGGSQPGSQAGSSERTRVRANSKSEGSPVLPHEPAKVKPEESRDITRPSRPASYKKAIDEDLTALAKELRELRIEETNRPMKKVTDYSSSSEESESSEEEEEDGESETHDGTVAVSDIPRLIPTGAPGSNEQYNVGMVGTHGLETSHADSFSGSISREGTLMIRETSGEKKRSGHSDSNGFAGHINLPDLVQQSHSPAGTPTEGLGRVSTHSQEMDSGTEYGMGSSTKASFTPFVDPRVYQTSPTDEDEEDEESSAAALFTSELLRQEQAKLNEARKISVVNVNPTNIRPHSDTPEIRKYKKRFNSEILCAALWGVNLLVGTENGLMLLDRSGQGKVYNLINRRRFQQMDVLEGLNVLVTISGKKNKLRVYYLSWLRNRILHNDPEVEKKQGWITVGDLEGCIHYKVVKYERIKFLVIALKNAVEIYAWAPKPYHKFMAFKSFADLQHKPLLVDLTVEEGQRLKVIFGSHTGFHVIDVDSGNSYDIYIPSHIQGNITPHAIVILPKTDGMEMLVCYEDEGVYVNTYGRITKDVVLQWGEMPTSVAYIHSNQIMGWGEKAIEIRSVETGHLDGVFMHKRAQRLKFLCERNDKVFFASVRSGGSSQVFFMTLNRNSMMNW
inactive: ibrutinib 0.07 | [11] 0.345 | ralimetinib 0.016 | [1] -0.026 | [4] -0.091 | [5] 0.276 | [6] -0.004 | [12] -0.136 | [13] -0.118 | barasertib 0.021 | volasertib -0.087 | [8] -0.059 | [9] -0.051 | [10] -0.065 | saracatinib 0.022 | sotrastaurin 0.034

UBXN2B (UniProt Q14CS0)
inactive: ibrutinib 0.108 | [11] 0.19 | ralimetinib 0.087 | [1] -0.075 | [2] 0.002 | [3] -0.189 | [4] -0.192 | [6] 0.022 | [12] -0.011 | vemurafenib 0.148 | [13] 0.049 | barasertib 0.147 | [7] 0.065 | volasertib -0.066 | [8] -0.035 | [9] -0.142 | [10] 0.074 | saracatinib -0.068

UBXN10 (UniProt Q96LJ8)
inactive: ibrutinib 0.016 | [11] 0.044 | ralimetinib 0.002 | [1] -0.012 | [2] 0.014 | [4] 0.012 | [5] -0.001 | [6] 0.069 | [12] -0.015 | vemurafenib 0.008 | [13] -0.089 | barasertib -0.133 | [7] 0.095 | volasertib 0.074 | [8] 0.01 | [9] -0.082 | [10] 0.021 | saracatinib -0.016 | sotrastaurin -0.012

TUBB4A (UniProt P04350)
UniProt P04350, sequence (P04350 whole entry, looked up): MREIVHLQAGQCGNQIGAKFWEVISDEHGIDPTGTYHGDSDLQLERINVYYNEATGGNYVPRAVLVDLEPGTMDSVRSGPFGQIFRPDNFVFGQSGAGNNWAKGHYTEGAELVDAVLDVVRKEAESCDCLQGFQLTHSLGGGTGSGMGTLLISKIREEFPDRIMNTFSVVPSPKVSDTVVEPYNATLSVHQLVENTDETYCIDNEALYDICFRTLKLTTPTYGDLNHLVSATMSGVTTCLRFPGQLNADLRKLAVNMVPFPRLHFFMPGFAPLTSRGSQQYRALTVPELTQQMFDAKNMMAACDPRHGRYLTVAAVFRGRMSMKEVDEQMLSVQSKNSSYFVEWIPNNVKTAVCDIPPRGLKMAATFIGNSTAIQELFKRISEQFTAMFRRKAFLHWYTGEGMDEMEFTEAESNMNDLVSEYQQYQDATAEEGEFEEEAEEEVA
inactive: ibrutinib 0.007 | [11] -0.018 | ralimetinib 0.074 | [1] 0.039 | [2] 0.088 | [3] 0.009 | [4] -0.086 | [5] -0.085 | [6] -0.015 | [12] -0.068 | [13] 0.036 | barasertib -0.006 | [7] 0.045 | volasertib 0.104 | [8] 0.02 | [9] -0.09 | [10] 0 | saracatinib -0.033 | sotrastaurin -0.007

TUBGCP5 (UniProt Q96RT8)
UniProt Q96RT8, sequence (Q96RT8 whole entry, looked up): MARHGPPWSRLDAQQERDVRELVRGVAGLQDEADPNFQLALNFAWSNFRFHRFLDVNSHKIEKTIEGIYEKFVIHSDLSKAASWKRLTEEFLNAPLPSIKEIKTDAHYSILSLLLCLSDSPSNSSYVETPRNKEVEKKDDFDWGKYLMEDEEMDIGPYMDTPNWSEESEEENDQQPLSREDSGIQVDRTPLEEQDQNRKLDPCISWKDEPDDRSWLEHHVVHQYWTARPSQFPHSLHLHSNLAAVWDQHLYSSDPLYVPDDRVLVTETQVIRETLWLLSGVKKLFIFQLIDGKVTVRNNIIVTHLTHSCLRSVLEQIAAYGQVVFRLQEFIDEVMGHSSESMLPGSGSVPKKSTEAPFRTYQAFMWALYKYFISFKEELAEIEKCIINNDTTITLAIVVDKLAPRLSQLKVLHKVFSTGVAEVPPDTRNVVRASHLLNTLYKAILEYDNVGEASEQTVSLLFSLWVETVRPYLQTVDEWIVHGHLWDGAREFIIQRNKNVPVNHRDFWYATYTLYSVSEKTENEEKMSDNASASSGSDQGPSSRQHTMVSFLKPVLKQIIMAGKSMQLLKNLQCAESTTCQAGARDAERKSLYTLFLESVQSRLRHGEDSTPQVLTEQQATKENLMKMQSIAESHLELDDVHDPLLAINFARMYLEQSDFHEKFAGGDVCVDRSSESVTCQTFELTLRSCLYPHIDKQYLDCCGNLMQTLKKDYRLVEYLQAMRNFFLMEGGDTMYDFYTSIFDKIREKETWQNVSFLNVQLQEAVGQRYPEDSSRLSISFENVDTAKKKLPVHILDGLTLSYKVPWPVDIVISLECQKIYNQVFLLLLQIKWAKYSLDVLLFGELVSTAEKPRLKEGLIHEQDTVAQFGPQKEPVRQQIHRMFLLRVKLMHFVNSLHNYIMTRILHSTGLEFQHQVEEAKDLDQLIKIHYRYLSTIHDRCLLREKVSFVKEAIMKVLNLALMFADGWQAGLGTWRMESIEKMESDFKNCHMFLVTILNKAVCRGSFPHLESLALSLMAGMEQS
inactive: ibrutinib 0.036 | [11] 0.363 | ralimetinib 0.038 | [1] 0.026 | [3] 0.009 | [4] 0.001 | [5] -0.007 | [6] -0.049 | [12] -0.118 | vemurafenib -0.023 | [13] -0.351 | barasertib -0.057 | [7] -0.204 | volasertib 0 | [8] 0.004 | [9] -0.06 | [10] 0.088 | saracatinib -0.075 | sotrastaurin 0.033

TUBB4A (UniProt M0QYM7)
inactive: ibrutinib 0.092 | [11] 0.049 | ralimetinib 0.103 | [1] -0.117 | [2] 0.005 | [3] -0.102 | [5] 0.13 | [6] 0.102 | [12] 0.024 | vemurafenib 0.019 | [13] -0.099 | barasertib 0.315 | [7] -0.193 | volasertib -0.069 | [8] -0.053 | [9] -0.772 | [10] 0.448 | sotrastaurin 0.111

TJP1 (UniProt G3V1L9)
inactive: ibrutinib 0.024 | ralimetinib 0.075 | [1] -0.014 | [2] -0.025 | [3] -0.041 | [4] 0.022 | [5] -0.017 | [6] -0.041 | vemurafenib 0.076 | barasertib -0.034 | [8] -0.021 | [9] 0.04 | [10] -0.004 | saracatinib 0.096 | sotrastaurin -0.046

TUBB6 (UniProt K7ES63)
inactive: ibrutinib -0.005 | [11] 0.076 | ralimetinib 0.094 | [1] -0.07 | [2] 0.132 | [3] -0.061 | [5] -0.005 | [6] 0.027 | [12] -0.098 | vemurafenib 0.072 | [13] -0.027 | barasertib -0.012 | [7] -0.096 | volasertib -0.064 | [8] 0.018 | [9] -0.06 | [10] 0.23 | sotrastaurin 0.036

TK1 (UniProt K7ERV3)
inactive: ibrutinib 0.175 | ralimetinib -0.018 | [1] -0.061 | [2] -0.114 | [3] -0.013 | [4] -0.023 | [5] 0.032 | [6] -0.028 | vemurafenib -0.001 | barasertib 0.072 | [7] -0.105 | [8] 0.049 | [9] -0.102 | [10] 0.068 | saracatinib 0.089 | sotrastaurin -0.147

TMEM177 (UniProt Q53S58)
UniProt Q53S58, sequence (Q53S58 whole entry, looked up): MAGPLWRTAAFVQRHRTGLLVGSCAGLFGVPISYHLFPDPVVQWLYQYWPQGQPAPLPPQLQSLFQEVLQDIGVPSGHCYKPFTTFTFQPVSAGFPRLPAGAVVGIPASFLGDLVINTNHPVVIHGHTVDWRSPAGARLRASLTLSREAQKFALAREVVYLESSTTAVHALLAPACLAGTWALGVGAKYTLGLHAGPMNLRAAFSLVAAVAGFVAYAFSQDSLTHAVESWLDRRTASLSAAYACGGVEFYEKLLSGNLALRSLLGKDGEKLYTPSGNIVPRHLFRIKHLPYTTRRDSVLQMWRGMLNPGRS
inactive: ibrutinib 0.079 | [11] -0.022 | ralimetinib -0.287 | [2] 0.007 | [5] -0.03 | [6] 0.032 | [12] -0.005 | vemurafenib -0.057 | [13] 0.011 | barasertib 0.063 | [7] -0.005 | volasertib -0.076 | [8] 0.078 | [9] 0.056 | [10] -0.161 | sotrastaurin -0.017
active: [1] -0.311

TMSB4X (UniProt P62328)
UniProt P62328, sequence (P62328 whole entry, looked up): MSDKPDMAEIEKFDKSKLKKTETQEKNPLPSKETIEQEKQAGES
inactive: ibrutinib 0.519 | [11] -0.03 | ralimetinib 0 | [1] -0.072 | [2] 0.033 | [3] 0.122 | [5] -0.025 | [6] 0.075 | [12] -0.064 | [13] -0.068 | barasertib 0.056 | [7] 0.084 | volasertib 0.104 | [8] -0.187 | [9] -0.191 | [10] 0.371 | sotrastaurin 0.205

— the supplement of paper PMC10849652
